In all, about 2,300 compounds went through this assay and about 1,400 (61%) were called active. Not shown: some 29% with an inconclusive outcome. The set was probably picked from earlier hits. This is one part of the list. Unmarked numbers belong to inactive results. Calls come from the whole dose curve; as a rule, active = well fitted inhibition curve with a large enough effect; inconclusive = small, poorly fitted or top-dose-only effect, or effect the other way; inactive = no such curve, though single readings can be large or run the other way.
assay: Confirmation screen for delayed death inhibitors of the malarial parasite plastid, 96 hour incubation; note: nearly all actives have a fitted effect of over 60% in size; details: P. falciparum luciferase growth in erythrocytes; series mostly up to 28.7 µM; activity change, negative = inhibition: at the top concentration
Text: The goal of this screen is to discover new antimalarial compounds that act by inhibiting the development of the apicoplast in the malarial parasite Plasmodium falciparum. The biochemical processes that make this organelle essential for erythrocytic stage parasites are not well understood. However, antibiotics, such as azithromycin and tetracycline, which target the apicoplast translational machinery, have a potent antimalarial effect. […] We have developed a cell-based assay that measures parasite growth based on the expression of an integrated copy of a firefly luciferase reporter. To detect small molecules that cause this "delayed death phenotype, erythrocytes infected with the luciferase-expressing parasites were incubated with compounds for either one or two generations, corresponding to 48 and 96 hours, respectively. Compounds that inhibit parasite growth in the second generation, but not the first, should be enriched in antimalarials that target the apicoplast. Growth inhibition is detected by a decrease in luciferase activity. MLPCN Grant: R21 NS059500 Assay Provider: David Fidock and Eric Ekland, Columbia University Keywords: NIH Roadmap, MLPCN, MLI, MLSMR, qHTS, NCGC, qHTS, malaria, luciferase, viability
Four microliters of culture medium (RPMI 1640 with 0.5% w/v Albumax (GIBCO), 24 mM sodium bicarbonate and 10 ug/mL gentamycin) were dispensed by a Multi-drop Combi into white solid 1536-well plates (Grenier) and 23 nL compound was added by a pin tool. Four microliters of infected erythrocytes (2% hematocrit, 0.1% parasitemia final concentration) in culture medium were dispensed and the plates incubated for 96 hours at 37 C in 5% CO2. Two microliters of luciferase detection reagent was added and luminescence was detected by a ViewLux (PerkinElmer) reader
% is set by controls: 0 for no effect and ±100 for the full control effect; potency is the fitted concentration of half-maximal effect.

Structure (SMILES)	Potency	activity change, negative = inhibition [%]
CCOC(=O)C1(Cc2cccc(Cl)c2)CCCN(C(=O)C(C)(C)C)C1 (configuration not stated)	15.8 µM (active)	
Cc1cccc[n+]1CC(=O)Nc1ccc([N+](=O)[O-])cc1	12.6 µM (active)	
CN(C)CCn1c(=O)n(Cc2ccco2)c(=O)c2c3c(sc21)CCCCC3	10 µM (active)	
CCC(=O)OC1C(N(C)C)CC(C)O[C@H]1O[C@H]1[C@H](C)[C@@H](O[C@H]2CC(OC)[C@@H](O)C(C)O2)[C@H](C)C(=O)O[C@@H](CC)[C@](C)(O)[C@@H](O)[C@H](C)C(=O)[C@@H](C)C[C@]1(C)O (some centres not stated)	10 µM (active)	
CCCN1CCc2c(sc3nc(SCC)n(-c4ccccc4)c(=O)c23)C1	0.631 µM (active)	
Cc1ccc(Cl)cc1N1CCN(c2cccc[n+]2C)CC1	2 µM (active)	
Cc1onc(-c2c(Cl)cccc2Cl)c1C(=O)Nc1nc(C(C)(C)C)cs1	6.31 µM (active)	
COc1cccc(NC(C)C(=O)Nc2cc([N+](=O)[O-])ccc2Cl)c1 (configuration not stated)	3.16 µM (active)	
COc1cc(/C=C(/C(=O)c2cccs2)c2nc3ccccc3[nH]2)ccc1O	3.98 µM (active)	
COc1cc(/C=C/C(=O)c2ccc(O)cc2)ccc1OCC#N	10 µM (active)	
COC(=O)COc1ccc(S(=O)(=O)NCCC2=CCCCC2)cc1Cl		-17.4
CCC1S/C(=N/N=C/c2ccco2)N(Cc2ccccc2C)C1=O (configuration not stated)	10 µM (active)	
Cc1nc(SC(C)C(=O)NCC2CCCO2)c2cc(-c3ccccc3)sc2n1 (configuration not stated)	11.2 µM (active)	
COC(=O)c1c(NC(=O)c2ccco2)sc2c1CC(C)(C)NC2(C)C	14.1 µM (active)	
Cc1c(CC(=O)N2C[C@H]3C[C@@H](C2)c2cccc(=O)n2C3)c(=O)oc2cc3occ(C(C)(C)C)c3cc12	12.6 µM (active)	
O=C(NCCCN1CCCC1)c1ccc2c(c1)N(Cc1ccccc1F)C(=O)c1ccccc1S2=O (configuration not stated)	11.2 µM (active)	
O=C(CN1CCN(c2ccc(F)cc2)CC1)Nc1ccc(S(=O)(=O)N2CCOCC2)cc1	10 µM (active)	
Cc1ccccc1C(=O)N1CCN(c2ccc(NC(=O)c3ccc([N+](=O)[O-])o3)cc2)CC1	6.31 µM (active)	
CN(CCCN1CCOCC1)C(=O)c1ccc2nc(Cc3cccc(Cl)c3)oc2c1	11.2 µM (active)	

Structure (SMILES)	Potency	activity change, negative = inhibition [%]
O=C1c2ccccc2-n2c1nc1ccccc1c2=O	0.501 µM (active)	
COc1ccc(-c2c(-c3ccc(OC)c(C)c3O)n[nH]c2C)cc1	10 µM (active)	
O=S1(=O)Nc2c(ccc3cccnc23)-c2ccccc21	1.58 µM (active)	
CC(=O)Nc1nc2ccccc2n1Cc1ccc(C)cc1	5.62 µM (active)	
Cn1c(/C=C/c2ccc(Cl)cc2)c([N+](=O)[O-])c(=O)n(C)c1=O	6.31 µM (active)	
COc1cc2c(cc1OC)CN(C(=O)c1cccc(S(=O)(=O)N3CCc4ccccc43)c1)CC2	11.2 µM (active)	
Cc1c(OC(C)C(=O)NCc2cccnc2)ccc2c3c(c(=O)oc12)CCCC3 (configuration not stated)	1.26 µM (active)	
N=C1S/C(=C\c2ccco2)C(=O)N1c1nccs1	12.6 µM (active)	
Cc1ccnc(NCc2cccc3ccccc23)c1	10 µM (active)	
COc1ccccc1NC(=O)Cc1nnc(SCC(=O)NC2CCCCC2)n1C		-14.6
CCOC(=O)C1CCN(C(=O)CCc2nnc3ccc(NCc4ccco4)nn23)CC1	5.01 µM (active)	
O=C(C[n+]1cccc(CNC(=O)c2ccc(OC(F)F)cc2)c1)Nc1ccc(SC(F)F)cc1	1 µM (active)	
O=C1CS/C(=N/N=C\c2ccn[nH]2)N1	10 µM (active)	
CN(c1ccccc1)S(=O)(=O)c1nnc(NC(=O)COc2ccccc2F)s1	12.6 µM (active)	
COCCNC(=O)c1cccc(OC2CCN(Cc3ccc(C(C)C)cc3)CC2)c1	11.2 µM (active)	
COc1cc(C(=O)Nc2ccc(S(=O)(=O)Nc3cc(C)on3)cc2)cc(OC)c1OC		-8.04
O=C(/C=C/c1ccccc1Cl)c1ccccc(=O)c1O	6.31 µM (active)	
CCS(=O)(=O)N1Cc2ccccc2CC1C(=O)Nc1cccc(OC)c1 (configuration not stated)		11
CC(=O)c1ccc[n+](CC(=O)NC(C)c2ccccc2)c1 (configuration not stated)	4.47 µM (active)	

Structure (SMILES)	Potency	activity change, negative = inhibition [%]
O=C(Cc1n[nH]c(=O)c2ccccc12)OCc1c(Cl)cccc1Cl		-5.11
CCOc1ccccc1NC(=O)COc1coc(CN2CCc3ccccc3C2)cc1=O	11.2 µM (active)	
COc1ccc(C)cc1NC(=O)C1CCN(S(=O)(=O)c2ccc3c(c2)NC(=O)CO3)CC1	7.94 µM (active)	
O=C(Oc1nsnc1N1CCCCC1)N1CCOCC1	10 µM (active)	
O=C(Cn1c(=O)sc2ccccc21)Nc1nc2c(s1)CCCC2		19.7
O=C(c1ccsc1)N1CCCC(N2CCN(c3cccc(C(F)(F)F)c3)CC2)C1 (configuration not stated)	12.6 µM (active)	
CSc1ccc(CNC(=O)C(C)n2nc(C)c3c(C)n(-c4ccccc4)nc3c2=O)cc1 (configuration not stated)	11.2 µM (active)	
C/C(=N\NC(=S)Nc1cccc(C)c1)c1ccccc1	11.2 µM (active)	
CCCC(=O)N=C1SC2CS(=O)(=O)CC2N1c1ccc(CC)cc1 (configuration not stated)	14.1 µM (active)	
CCC1=C/C(=C/c2sc3ccccc3[n+]2CC)CC(C)(C)C1	0.355 µM (active)	
c1ccn2cc(C34CC5CC(CC(C5)C3)C4)nc2c1	12.6 µM (active)	
CC(C)(C)c1ccc(C(=O)Nc2sc3c(c2C(=O)O)CCC3)cc1	10 µM (active)	
O=C(Nc1ccccc1C(F)(F)F)N1CCN(c2ccc3nnc(-c4ccc(F)cc4)n3n2)CC1	3.98 µM (active)	
COc1ccc(-c2csc(N3CCN(C(=O)c4ccco4)CC3)n2)cc1	12.6 µM (active)	
O=C(NC(=S)Nc1nc(-c2ccccc2)cs1)c1cccnc1	12.6 µM (active)	
CCN1CCN(Cc2c(O)ccc3c2O/C(=C\C=C\c2ccccc2)C3=O)CC1	4.47 µM (active)	
COc1ccccc1Nc1nnc(SCc2cc(=O)n3ccsc3n2)s1	4.47 µM (active)	
CC[C@@H](C(=O)[C@@H](C)[C@@H](O)[C@H](C)CCc1ccc(C)c(O)c1C(=O)O)[C@H]1O[C@](CC)([C@H]2CC[C@](O)(CC)[C@H](C)O2)C[C@@H]1C	0.631 µM (active)	
O=C(c1ccccc1Br)N1CCN(c2ccccn2)CC1		-19.7
